Data reported in PubChem BioAssay (NCI).
The panel holds about 83,000 compounds, 20% with a hit somewhere; the sample as a whole holds those more often.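 Each cell line was grown in a 96-well plate and treated with one concentration of compound for 48 hours. Values below 10 were considered active.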 Calls of active or inactive are those of the source.

Assays:
Experiment in all cases: NCI-60 one-dose screen, 48 h (100 = growth as untreated, 0 = no growth, -100 = all killed)
SK-MEL-2 melanoma = conditions: 10 µM unless noted
EKVX NSCLC = conditions: 10 µM unless noted
SN12C renal = conditions: 10 µM unless noted
UO-31 renal = conditions: 10 µM unless noted
TK-10 renal = conditions: 10 µM unless noted
ACHN renal = conditions: 10 µM unless noted
CAKI-1 renal = conditions: 10 µM
CCRF-CEM leukemia = conditions: 10 µM unless noted
MOLT-4 leukemia = conditions: 10 µM unless noted
SR leukemia = conditions: 10 µM unless noted
RPMI-8226 leukemia = conditions: 10 µM unless noted
OVCAR-8 ovarian = conditions: 10 µM unless noted
OVCAR-5 ovarian = conditions: 10 µM unless noted
OVCAR-4 ovarian = conditions: 10 µM unless noted
SK-OV-3 ovarian = conditions: 10 µM unless noted
IGROV1 ovarian = conditions: 10 µM unless noted
HS 578T breast = conditions: 10 µM unless noted
NCI/ADR-RES ovarian = conditions: 10 µM unless noted
OVCAR-3 ovarian = conditions: 10 µM unless noted

Measured: growth

N/C(=N\OC(=O)CSc1nc2ccccc2s1)c1ccc2ccccc2c1
inactive: SK-MEL-2 melanoma 102% | EKVX NSCLC 91.8% | SN12C renal 95.2% | UO-31 renal 78.6% | TK-10 renal 118% | ACHN renal 91% | CAKI-1 renal 85.8% | CCRF-CEM leukemia 101% | MOLT-4 leukemia 99.2% | SR leukemia 117% | RPMI-8226 leukemia 110% | OVCAR-8 ovarian 98.8% | OVCAR-5 ovarian 98.9% | OVCAR-4 ovarian 109% | SK-OV-3 ovarian 101% | IGROV1 ovarian 97.3% | HS 578T breast 105% | NCI/ADR-RES ovarian 104%

IP(CCCCCCCCCCSc1n(Cc2ccc3ccccc3c2)c(-c2ccccc2)c(-c2ccccc2)[n+]1Cc1ccc2ccccc2c1)(c1ccccc1)(c1ccccc1)c1ccccc1
inactive: NCI/ADR-RES ovarian 29.6%
active: SK-MEL-2 melanoma -59.5% | EKVX NSCLC -68.2% | SN12C renal -72.2% | UO-31 renal -4.18% | TK-10 renal -68.3% | ACHN renal -28% | CAKI-1 renal -91.4% | CCRF-CEM leukemia -33.7% | MOLT-4 leukemia -53.6% | SR leukemia -39.8% | RPMI-8226 leukemia -38% | OVCAR-5 ovarian -76.1% | OVCAR-4 ovarian -68.6% | SK-OV-3 ovarian -63% | IGROV1 ovarian -66.5% | OVCAR-3 ovarian -86.4% | HS 578T breast -30.4%

O=C1CC2(CCOCC2)Oc2ncccc21
inactive: SK-MEL-2 melanoma 95.9% | EKVX NSCLC 93.5% | SN12C renal 33.1% | UO-31 renal 101% | TK-10 renal 60.5% | ACHN renal 36.3% | CAKI-1 renal 94.2% | MOLT-4 leukemia 13.5% | SR leukemia 15% | OVCAR-8 ovarian 90.9% | OVCAR-5 ovarian 52.6% | SK-OV-3 ovarian 120% | HS 578T breast 95.2% | NCI/ADR-RES ovarian 104%
active: CCRF-CEM leukemia 0.712% | RPMI-8226 leukemia 5.53% | OVCAR-3 ovarian -54.4%

Cc1cc(F)cc(NS(=O)(=O)c2ccc(-c3cnc(C4CC4)o3)cc2)c1
inactive: SK-MEL-2 melanoma 67% | EKVX NSCLC 34.3% | SN12C renal 44.8% | UO-31 renal 43.2% | TK-10 renal 53.5% | ACHN renal 44.4% | CAKI-1 renal 39.9% | CCRF-CEM leukemia 20.8% | MOLT-4 leukemia 26.1% | SR leukemia 27.5% | OVCAR-8 ovarian 35.8% | OVCAR-5 ovarian 43% | OVCAR-4 ovarian 49.6% | SK-OV-3 ovarian 58.2% | IGROV1 ovarian 32.4% | HS 578T breast 34.1%
active: OVCAR-3 ovarian -10.1% | NCI/ADR-RES ovarian 6.6%

COc1ccc(NS(=O)(=O)c2ccc(-c3cnc(C4CC4)o3)cc2)cc1Cl
active: CAKI-1 renal -22.9%
inactive: SK-MEL-2 melanoma 49.9% | EKVX NSCLC 38.2% | SN12C renal 50.4% | UO-31 renal 51.8% | TK-10 renal 69% | ACHN renal 46.1% | CCRF-CEM leukemia 17.2% | MOLT-4 leukemia 32.4% | SR leukemia 23.2% | OVCAR-8 ovarian 40.4% | OVCAR-5 ovarian 48.8% | OVCAR-4 ovarian 52.5% | SK-OV-3 ovarian 60% | IGROV1 ovarian 41.4% | OVCAR-3 ovarian 15.5% | HS 578T breast 28.1% | NCI/ADR-RES ovarian 18.6%

COc1cc(-c2noc(C[C@@H](NC(=O)OCc3ccccc3)C(C)C)n2)cc(OC)c1OC
inactive: SK-MEL-2 melanoma 99.3% | EKVX NSCLC 96.9% | SN12C renal 90.1% | UO-31 renal 89.8% | TK-10 renal 96.1% | ACHN renal 102% | CAKI-1 renal 100% | CCRF-CEM leukemia 99.9% | MOLT-4 leukemia 93.9% | SR leukemia 95% | RPMI-8226 leukemia 106% | OVCAR-5 ovarian 97.3% | OVCAR-4 ovarian 102% | SK-OV-3 ovarian 94.5% | IGROV1 ovarian 99.5% | OVCAR-3 ovarian 110% | HS 578T breast 97.2% | NCI/ADR-RES ovarian 104%

COc1ccc(NC2=C(Cl)C(=O)C(C)=C(C)C2=O)cc1
active: CCRF-CEM leukemia 2.14% | OVCAR-4 ovarian -98.7% | IGROV1 ovarian -49.1%
inactive: SK-MEL-2 melanoma 89.6% | EKVX NSCLC 31.4% | SN12C renal 87.7% | UO-31 renal 89.9% | TK-10 renal 149% | ACHN renal 88.8% | CAKI-1 renal 91.5% | MOLT-4 leukemia 21.8% | SR leukemia 20.6% | RPMI-8226 leukemia 68.8% | OVCAR-8 ovarian 51.8% | OVCAR-5 ovarian 103% | OVCAR-3 ovarian 101% | HS 578T breast 95.1% | NCI/ADR-RES ovarian 93.9%

CN(C)C(=O)c1ccccc1-n1cnc2ccccc2c1=O
inactive: SK-MEL-2 melanoma 107% | EKVX NSCLC 101% | SN12C renal 92.7% | UO-31 renal 92.8% | TK-10 renal 97.6% | ACHN renal 96.3% | CAKI-1 renal 90.1% | CCRF-CEM leukemia 97.4% | MOLT-4 leukemia 102% | SR leukemia 103% | OVCAR-8 ovarian 103% | OVCAR-5 ovarian 104% | OVCAR-4 ovarian 106% | SK-OV-3 ovarian 107% | IGROV1 ovarian 99.9% | OVCAR-3 ovarian 110% | HS 578T breast 108% | NCI/ADR-RES ovarian 102%

C#CCOc1ccc(C(Nc2cc(Cl)ccc2Cl)c2nnnn2C2CCCCC2)cc1 (stereo unspecified)
active: EKVX NSCLC -8.05%
inactive: SK-MEL-2 melanoma 95% | SN12C renal 91.4% | UO-31 renal 62.5% | TK-10 renal 90.8% | ACHN renal 92% | CAKI-1 renal 44.4% | CCRF-CEM leukemia 85.8% | MOLT-4 leukemia 68.1% | SR leukemia 87.6% | RPMI-8226 leukemia 81.1% | OVCAR-8 ovarian 91.3% | OVCAR-5 ovarian 93.1% | SK-OV-3 ovarian 100% | IGROV1 ovarian 80.4% | OVCAR-3 ovarian 95.6% | HS 578T breast 87.4% | NCI/ADR-RES ovarian 80.2%
